Screening results: PubChem BioAssay, National Center for Advancing Translational Sciences (NCATS)
Most compounds without a hit are left out; they make up all but 11% or so of the library.
FLuc inh-1 – blocks purified firefly luciferase enzyme activity | Potency, µM (titrated, usually from 115 µM), hits mostly inhibitors | 76,000 compounds, 2.5% hits | AID 1347043 | purified P. pyralis luciferase, luminescence, biochemical; further: on the % scale 0 is the no-effect control and ±100 the full control effect; nearly all actives have a fitted effect of over 65% in size
Target sequence (P08659 whole entry, looked up): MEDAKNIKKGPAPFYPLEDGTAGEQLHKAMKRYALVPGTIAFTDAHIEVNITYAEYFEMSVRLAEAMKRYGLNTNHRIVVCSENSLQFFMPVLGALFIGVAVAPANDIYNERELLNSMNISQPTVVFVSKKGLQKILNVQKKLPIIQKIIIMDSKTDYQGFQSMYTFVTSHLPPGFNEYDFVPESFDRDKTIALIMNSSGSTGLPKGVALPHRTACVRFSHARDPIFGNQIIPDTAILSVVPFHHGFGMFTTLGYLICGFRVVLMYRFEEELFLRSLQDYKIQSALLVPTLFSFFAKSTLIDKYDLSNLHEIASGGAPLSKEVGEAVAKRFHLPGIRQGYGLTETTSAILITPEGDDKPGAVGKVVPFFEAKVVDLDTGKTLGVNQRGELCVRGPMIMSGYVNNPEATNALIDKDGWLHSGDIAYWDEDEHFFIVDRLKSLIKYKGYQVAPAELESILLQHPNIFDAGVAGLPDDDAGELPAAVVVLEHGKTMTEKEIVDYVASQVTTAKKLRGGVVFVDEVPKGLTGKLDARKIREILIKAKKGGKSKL
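Cell-free enzyme assay, 10nM P. pyralis luciferase, luciferin and ATP each at 10uM. Inhibition profiled over a 6-point titration, read as luminescence.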
HEK293 tox – cytotoxic compounds in HEK 293 cells. Potency, µM (doses to about 115 µM), for the others: at the top dose activity change, negative = cytotoxicity, actives largely listed as inhibitors. AID 1345083. HEK 293 viability, ATP luminescence (CellTiter-Glo), 48-72 h. 94,000 compounds, 6.6% hits; further: on the % scale 0 is the no-effect control and ±100 the full control effect; nearly all actives have a fitted effect of over 60% in size
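250 HEK 293 cells/well; compound by pintool; incubated 48 or 72 hr at 37 degree Celsius; CellTiter-Glo added, 10 min RT, luminescence imaged.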
NIH3T3 tox – NIH 3T3 cell cytotoxicity | 94,000 compounds, 4.3% hits | Potency, µM (highest dose often 96.7 µM), for the others: at the top dose activity change, negative = cytotoxicity, usual class: inhibitors | AID 1345082 | NIH 3T3 viability, CellTiter-Glo ATP luminescence, 48-72 h; further: on the % scale 0 is the no-effect control and ±100 the full control effect; nearly all actives have a fitted effect of over 55% in size
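Cytotoxicity is measured as loss of cellular ATP: NIH 3T3 cells (400/well) are exposed to compound for 48 or 72 hr at 37 °C, then CellTiter-Glo luminescence is imaged after 10 min at room temperature.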
NPR1 antag – blocks ANP-stimulated signaling of human Npr1 receptor; 76,000 compounds, 1.6% hits; Potency, µM (titrated, usually from 46.3 µM), for the others: at the top dose activity change, negative = inhibition, usual class: inhibitors; P16066; HEK293 hNpr1 GloSensor cGMP, ANP-stimulated luminescence; calls by dose curve; further: on the % scale 0 is the no-effect control and ±100 the full control effect; nearly all actives have a fitted effect of over 60% in size
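Compound pre-incubated 30 min at room temperature on GloSensor-loaded HEK293 cells stably carrying hNpr1 and the pGS-40F cGMP biosensor. Stimulation uses hNppA at 0.1 nM final; luminescence is taken at baseline and 20 min post-agonist.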
FLuc SDR -ATP – firefly luciferase binding stabilization, ATP absent; AID 1963318; Potency, µM (titrated, usually from 32.7 µM), inactives show at the highest dose activation (signal gain), most hits filed as activators; shares compounds with FLuc inh-1; Purified FLuc-C-HiBiT, Nano-Glo HiBiT luminescence, no ATP; 1,300 compounds, 7.8% hits; further: nearly all actives have a fitted effect of over 55% in size
FLuc SDR ATP – firefly luciferase binding stabilization, ATP added. shares compounds with FLuc inh-1. purified FLuc-C-HiBiT + ATP, HiBiT complementation luminescence. Potency, µM (doses to about 32.7 µM), without a hit: at the top dose activation (gain of signal), most hits filed as activators. 1,300 compounds, 8.7% hits. AID 1963319;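 further: signal reports ligand binding via conformational change of the enzyme rather than luciferase catalysis; % of control where 0% means no effect; nearly all actives have a fitted effect of over 55% in size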
FLuc inh-2 – blocks firefly luciferase enzymatic activity. shares compounds with FLuc inh-1. purified FLuc-C-HiBiT enzyme, luciferin luminescence. Potency, µM (top dose mostly 32.7 µM), for inactives: at the highest dose activity change, negative = inhibition, usual class: inhibitors. 1,300 compounds, 42% hits; further: on the % scale 0 is the no-effect control and ±100 the full control effect; nearly all actives have a fitted effect of over 70% in size
* marks the source's active call; other numbers are inactive results; i = inactive; ? = inconclusive; nt = no result given; [ ] = another dose, or the depositor's remark. Unless noted, the call rests on the fitted dose curve; in most records, active means well fitted curve in the direction sought with a large enough effect; inconclusive means small, poorly fitted or top-dose-only effect, or another doubt; inactive means no such curve, though single readings can be large; an effect the other way counts as inactive or inconclusive. Potency means the concentration at half of the fitted maximal effect.

SMILES | FLuc inh-1 | HEK293 tox | NIH3T3 tox | NPR1 antag | FLuc SDR -ATP | FLuc SDR ATP | FLuc inh-2
Cc1c(CCNC(=O)c2ccc(Br)o2)sc2nc(-c3ccc(Cl)cc3)nn12 | nt | nt | nt | nt | 19% | 11% | ?
CCC(CC)C(=O)Nc1cccc(-c2nc3ccccc3s2)c1 | nt | nt | nt | nt | 26% | 7% | ?
Cn1nc(C2CC2)cc1NC(=O)C(C)(C)C | nt | i | -5%[138 µM] | nt | nt | nt | nt
CCC(C)NC(=O)c1cc(-c2ccc(C(F)(F)F)cc2)nc2c1cnn2C (stereo not given) | nt | -20% | ? | nt | nt | nt | nt
COCCNC(=O)c1nc2sccn2c1-c1cccc(C#N)c1 | nt | 3%[172 µM] | -16%[138 µM] | nt | nt | nt | nt
COc1ccc(-c2ncc3c(n2)OCCN(C)C3=O)cc1F | nt | nt | nt | nt | ? | ? | 18µM*
O=C(Cc1cccc(Cl)c1)NCCNC(=O)c1cccc(-c2ccc(C(F)(F)F)cc2)c1 | nt | ? | -38% | nt | nt | nt | nt
COCC1CCN(c2ccc(-c3nc(-c4ccccc4C)no3)cn2)C1 (stereo not given) | 14µM* | ? | -25% | ? | 14% | 16% | ?
CCOC(=O)[C@H]1[C@@H](O)C(=O)N(C(C)C)C12CCN(C(=O)C1CCCC1)CC2 | nt | -14% | ? | nt | nt | nt | nt
CCNC(=O)c1cccc2c1CCN2S(=O)(=O)c1cccc(C)c1 | i | ? | -23% | -28% | nt | nt | nt
Cc1ccc(N2C(=O)c3n[nH]c(C)c3C2c2ccc(Cl)cc2)cc1 (stereo not given) | nt | nt | nt | nt | 17% | 12% | ?
Fc1ccccc1Nc1nc(-c2ccccc2)no1 | 0.4µM* | ? | ? | 4.5µM* | ? | ? | 0.7µM*
O=C(NCCCc1ccccc1)c1n[nH]c2c1CN(C(=O)c1ccccc1Cl)CC2 | ? | ? | ? | 0% | nt | nt | nt
CN(C)c1cccc(C(=O)Nc2ncc(-c3cccc(F)c3)c3c2OCC3)c1 | i | ? | ? | -12%[70.6 µM] | nt | nt | nt
Cc1c(NC(=O)Cc2ccccc2)cccc1-c1nc2ccccc2s1 | nt | nt | nt | nt | ? | 17% | ?
c1ccc(-c2noc(-c3ccc4ccccc4c3)n2)cc1 | nt | nt | nt | nt | 36% | ? | 0.7µM*
Fc1ccc(-c2cnc3n2C[C@H](CNC2CCOCC2)OC3)cc1 | i | -23%[172 µM] | ? | -3%[70.6 µM] | nt | nt | nt
COc1ccc(CC(=O)Nc2ccc(-c3nc4ccccc4s3)cc2Cl)cc1 | nt | nt | nt | nt | 16% | 13% | -11%
Cc1cc(NC(=O)c2ccccc2F)ccc1-c1nc2ccccc2s1 | nt | nt | nt | nt | 18% | 14% | ?
CN(C)c1ccc(C(=O)N2CCCC(Cc3noc(-c4ccncc4)n3)C2)cc1 (stereo not given) | i | ? | -28% | -6% | nt | nt | nt
OC1CN(Cc2ccc(-c3cnc4c(OCc5ccccc5)nccn34)cc2)C1 | 5µM* | ? | 89µM* | -27%[70.6 µM] | 26%[49.3 µM] | ? | ?
Cc1ccc(OC2(C(=O)N(C)Cc3n[nH]c4c3CCCC4)CCNCC2)cc1 | i | ? | ? | -18% | nt | nt | nt
O=C(Nc1ccc(-c2nc3ccccc3s2)c(O)c1)c1ccccc1F | nt | nt | nt | nt | 14% | 11% | -16%
COCC1CN(C)CC12CCN(S(=O)(=O)c1ccc(F)c(Cl)c1)CC2 (stereo not given) | i | ? | ? | -18% | nt | nt | nt
COc1ccc(-c2nc3c4cnn(-c5ccccc5F)c4ncn3n2)cc1 | nt | nt | nt | nt | 15% | 12% | ?
SMILES | FLuc inh-1 | HEK293 tox | NIH3T3 tox | NPR1 antag | FLuc SDR -ATP | FLuc SDR ATP | FLuc inh-2
CCN(Cc1ccccc1F)C(=O)c1cc(COc2ccccc2)[nH]n1 | i | ? | ? | 5% | nt | nt | nt
COc1cccc(-c2cccc(C(=O)N3CCCC3C(=O)N3CCN(c4ncccn4)CC3)c2)c1 (stereo not given) | nt | -26% | -18% | nt | nt | nt | nt
COc1ccccc1-c1noc(-c2ccc(N3CCN(C)CC3)c([N+](=O)[O-])c2)n1 | nt | nt | nt | nt | ? | ? | 5µM*
CCC(=O)Nc1ccc2nnc(-c3ccc(C(=O)Nc4ccc5c(c4)OCCO5)cc3)n2c1 | 14µM* | ? | i | -18% | 21% | ? | ?
Oc1cc(-c2nc3ccccc3s2)cc2c1OCCN(Cc1ncccn1)C2 | ? | ? | -37% | 3% | 13% | 11% | -15%
Cc1nn(-c2cccc(Br)c2)c(C)c1[C@@H]1C=C[C@@H](NC(=O)CC(C)(C)CC(=O)O)C1 | ? | ? | ? | -1% | 13% | 9% | -7%
N#C/C(=C\c1ccc(-c2cc(Cl)ccc2Cl)o1)C(=O)Nc1ccccc1C(=O)O | nt | nt | nt | nt | 4% | 4% | ?
C=CCCC(=O)N1[C@@H](c2ccco2)[C@@H](C(=O)OCC)C[C@]12CCCCN(CCOC)C2=O | nt | ? | -16% | nt | nt | nt | nt
CCc1noc(-c2nc(-c3ccccc3C)no2)n1 | 14µM* | ? | -24% | 2% | 9% | 8% | -14%
COCCNC(=O)C1CCCN1C(=O)c1cccc(-c2cccnc2)c1 (stereo not given) | nt | 2% | -13% | nt | nt | nt | nt
CCOC(=O)c1ccc(NC(=O)CSc2nnc(CNC(=O)c3ccc(OC)cc3)n2CC)cc1 | nt | nt | nt | nt | 15% | 11% | ?
O=C(NCc1cccc(F)c1)C1Cn2cccc2C(=O)N1Cc1cccnc1 (stereo not given) | i | -2% | -8% | -5% | nt | nt | nt
CN1CCN(c2ccc(-c3cc4c(ccn4C)c(C(=O)NCCc4ccccn4)n3)cc2)CC1 | 0.79µM* | 35µM* | 20µM* | -12% | ? | ? | 2.8µM*
Cc1noc(C)c1CC(=O)N1CCOc2c(cc(-c3nc4ccccc4s3)cc2OC2CCOC2)C1 (stereo not given) | nt | nt | nt | nt | 12% | 12% | -4%
C[S+](=O)([O-])N1CCC(Cn2ccc3c(N4CCOCC4)nc(-c4ccccc4F)cc32)CC1 | i | ? | -33% | -7% | nt | nt | nt
Cc1nnc(SCc2ccccc2)c2cc3sccc3n12 | nt | nt | nt | nt | 16% | 10% | ?
O=C1c2c(nc(CNCc3cnccn3)n2Cc2ccccc2)NCCN1Cc1cccc(Cl)c1 | i | ? | ? | -10% | nt | nt | nt
COCCNc1ncc(-c2ccnc(C)c2)c2c1OCC2 | i | ? | ? | 7%[70.6 µM] | nt | nt | nt
CCOC(=O)N1CCc2c(sc(NCc3cccs3)c2C(=O)Nc2ccc(OC)cc2OC)C1 | nt | nt | nt | nt | 6% | ? | 3.1µM*
COc1cccc(C(=O)Nc2ccc(O)c(-c3nc4ccccc4s3)c2)c1 | nt | nt | nt | nt | 13% | 8% | -8%
c1cc2c(cc1OC1CN(CC3CCCCC3)C1)OCO2 | nt | ? | -19%[138 µM] | nt | nt | nt | nt
CC(=O)Nc1ccc(CN2C(=O)OC3(CCN(C(=O)c4cccc(C#N)c4)CC3)C2(C)c2ccccc2)cc1 (stereo not given) | i | -16% | ? | -6% | nt | nt | nt
O=C1NCN(Cc2ccc(Cl)cc2)C12CCN(Cc1ccc(OC(F)(F)F)cc1)CC2 | i | ? | ? | -4% | nt | nt | nt
COc1ccc(NC(=O)C2CCN(c3cc(C(F)(F)F)ncn3)CC2)cc1OC | i | ? | -25% | -19% | nt | nt | nt
Cc1noc(C)c1-c1cc2cc(C(C)C)oc2c(N2CCN(C)CC2)n1 | i | ? | ? | -1%[70.6 µM] | nt | nt | nt
